PriA SSB inh – blocks PriA binding to SSB C-terminal tail; AlphaScreen SSBct-PriA binding, biotinylated peptide; inhibition, % at 33 µM; hit rate 0.6% among 430,000; in the data active = inhibition mostly above about 37%, no sharp cut-off; inactive = mostly below about 20%
GDH-TPI inh – counter-screen for M. tuberculosis FBA inhibitors: GDH-TPI coupled enzymes; GDH-TPI coupled enzyme counterscreen, NADH absorbance; AID 588335; inhibition, % at 4.8 µM; hit rate 1.2% among 360,000; in the data active = inhibition above about 30%
UGM FP inh – inhibitors of M. tuberculosis UDP-galactopyranose mutase; P9WIQ1; purified UGM, fluorescence polarization probe displacement; inhibition, % at 10 µM; hit rate 0.06% among 320,000; AID 504406; in the data active = inhibition above about 10%, passing the limit was not always enough; inconclusive = no clear call, values can overlap the other calls
Mtb betalactam – beta-lactam sensitization of Mtb H37Rv. hit rate 0.27% among 330,000. inhibition, % at 25 µM. M. tuberculosis H37Rv growth with meropenem, percent inhibition. AID 434955; call rule not given here;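 note: growth measured after seven days incubation then overnight dye step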
Rv3671c protease – Rv3671c (M. tuberculosis) protease inhibition | inhibition, % at 5.96 µM | hit rate 0.048% among 320,000; in the data active = inhibition above about 38%;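 note: extracellular domain of Rv3671c used as enzyme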
Mtb FBA inh – Mtb fructose-bisphosphate aldolase inhibition | P9WQA3 | purified M. tuberculosis FBA, fluorescence read-out | hit rate 2.3% among 360,000 | AID 588726 | inhibition, % at 1 µM; in the data active = inhibition above about 27%
Target sequence (P9WQA3 whole entry, looked up): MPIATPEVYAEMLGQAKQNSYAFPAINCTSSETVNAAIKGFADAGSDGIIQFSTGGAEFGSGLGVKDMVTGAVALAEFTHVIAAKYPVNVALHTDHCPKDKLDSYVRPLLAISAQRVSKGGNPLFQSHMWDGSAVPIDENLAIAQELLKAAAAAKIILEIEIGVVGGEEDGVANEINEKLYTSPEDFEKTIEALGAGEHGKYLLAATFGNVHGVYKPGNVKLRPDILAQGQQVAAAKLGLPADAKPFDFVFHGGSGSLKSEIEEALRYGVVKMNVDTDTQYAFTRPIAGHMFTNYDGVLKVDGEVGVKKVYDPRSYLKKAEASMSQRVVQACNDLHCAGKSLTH
Large screens that a line does not name were inactive; ! = repeats disagree. In the library only some 3.2% were active in any assay of this set; here they are far more common.

COc1ccc(-n2c(Cc3cccn3C)nnc2SCC(=O)Nc2ccccc2F)cc1	none
COc1ccc2[nH]c3c(=O)n(/N=C/[C@H]4C(C)C=C(C)CC4C)c(=O)[nH]c3c2c1 (some centres undefined)	Mtb FBA inh 155.8 (no result: PriA SSB inh)
CCOC(=O)c1nc2nc(-c3cccs3)cc(C(F)(F)F)n2n1	Mtb FBA inh 114
N=c1c2c(-c3ccccc3)c(-c3ccccc3)n(Cc3ccccc3)c2ncn1CCCn1ccnc1	PriA SSB inh 46.2
O=C(CSc1nc(-c2ccco2)cc(C(F)(F)F)n1)Nc1cccnc1	GDH-TPI inh 32
O=C(CSc1n[nH]c(-c2ccccn2)n1)Nc1cc(Cl)ccc1Cl	none (no result: GDH-TPI inh, UGM FP inh, Mtb betalactam, Rv3671c protease, Mtb FBA inh)
O=C(Nc1nnc(S(=O)(=O)N2CCCCCC2)s1)c1ccccc1	PriA SSB inh 101.0
CN(C)c1ccc(C=NNC(=O)c2ccnn2C)cc1	none (no result: GDH-TPI inh, UGM FP inh, Mtb betalactam, Rv3671c protease, Mtb FBA inh)
Cc1ccc(C)c(C(O)=C2C(=O)C(=O)N(CCN3CCOCC3)C2c2ccccc2F)c1 (centres undefined)	PriA SSB inh 48 (no result: GDH-TPI inh, UGM FP inh, Mtb betalactam, Rv3671c protease, Mtb FBA inh)
CCOc1ccc(C(=O)Nc2cc(-c3cn4cccnc4n3)ccc2C)cc1	none (no result: GDH-TPI inh, UGM FP inh, Mtb betalactam, Rv3671c protease, Mtb FBA inh)
COc1ccc(Nc2oc(-c3ccc(OC)cc3)nc2C#N)cc1	none
Cc1cc(=O)oc2c3c(cc(OCC(=O)NCc4ccco4)c12)OC(C)(C)CC3	Mtb FBA inh active
CC(=O)c1ccc(N2CCN(S(=O)(=O)c3c(C)[nH]c(C)c3C(=O)N3CCCCC3)CC2)cc1	GDH-TPI inh 34.5
CCOc1ncccc1C(=O)OCC(=O)Nc1nnc(-c2ccccc2)o1	none
O=C(CCN1C(=O)c2ccccc2C1=O)N1CCOCCOCCN(C(=O)CCN2C(=O)c3ccccc3C2=O)CCOCC1	none (no result: GDH-TPI inh, UGM FP inh, Mtb betalactam, Rv3671c protease, Mtb FBA inh)
COc1ccc(-c2nc(C#N)c(N3CCCN(C)CC3)o2)cc1	PriA SSB inh 69.3 (no result: GDH-TPI inh, UGM FP inh, Mtb betalactam, Rv3671c protease, Mtb FBA inh)
Cc1cc(C(=O)Nc2cccc3ccccc23)ccc1[N+](=O)[O-]	none (no result: GDH-TPI inh, UGM FP inh, Mtb betalactam, Rv3671c protease, Mtb FBA inh)
CN1/C(=C\C=N\O)C(C)(C)c2ccccc21	none (no result: PriA SSB inh)
O=C(/C=C/c1ccc(Cl)cc1Cl)c1nc2ccccc2[nH]1	none
CC(=O)c1ccc(N2CCN(S(=O)(=O)c3c(C(=O)N4CCCC4)c(C)n(C)c3C)CC2)cc1	GDH-TPI inh 39.7
Cc1ccc(SCCc2cc[n+](CC(=O)c3ccccc3)cc2)cc1	none
CCCc1nc2ccccc2c(=O)n1/N=C/c1ccc(O)cc1	GDH-TPI inh 35 (no result: PriA SSB inh)
CCOC(=O)C(C)Sc1ccc2nnc(-c3ccccn3)n2n1 (centres undefined)	PriA SSB inh 76 (no result: GDH-TPI inh, UGM FP inh, Mtb betalactam, Rv3671c protease, Mtb FBA inh)
Cc1noc(CNS(=O)(=O)Cc2ccc(F)cc2)n1	none (no result: GDH-TPI inh, UGM FP inh, Mtb betalactam, Rv3671c protease, Mtb FBA inh)
Cc1cc(-c2ccc(C(C)C)c(S(=O)(=O)Nc3ccccn3)c2)on1	none
S=c1[nH]nc(-c2ccccc2Cl)o1	none (no result: GDH-TPI inh, UGM FP inh, Mtb betalactam, Rv3671c protease, Mtb FBA inh)
Cc1ccc(/C=C(/C#N)c2nc(-c3cccc([N+](=O)[O-])c3)cs2)o1	none (no result: GDH-TPI inh, UGM FP inh, Mtb betalactam, Rv3671c protease, Mtb FBA inh)
CS(=O)(=O)N1CC(C(=O)N2CCN(C(=O)c3ccco3)CC2)C1	PriA SSB inh 80 (no result: GDH-TPI inh, UGM FP inh, Mtb betalactam, Rv3671c protease, Mtb FBA inh)
COc1cc(/C=C/C(=O)Nc2ccc(S(=O)(=O)Nc3onc(C)c3C)cc2)cc(OC)c1OC	GDH-TPI inh 39.1 (no result: UGM FP inh, Mtb betalactam, Rv3671c protease)
Cc1ccc(S(=O)(=O)CCC(=O)OCC(=O)c2cc(C)ccc2C)cc1	none
O=c1nc(-c2ccccc2)c2ccccc2[nH]1	none
CCn1c(SCC(=O)Nc2oc(-c3ccccc3)c(-c3ccccc3)c2C#N)nnc1-c1ccncc1	GDH-TPI inh 32.1
CN1/C(=C\C=Nc2cc(S(=O)(=O)N3CCOCC3)ccc2N2CCOCC2)C(C)(C)c2ccccc21	GDH-TPI inh 40.9
CC(C)(C)OC(=O)c1c(N)n(Cc2ccco2)c2nc3ccccc3nc12	Mtb FBA inh 114
CCOc1ccc(-c2noc(CN3C(=O)COc4cc(C)ccc43)n2)cc1OC	none (no result: GDH-TPI inh, UGM FP inh, Mtb betalactam, Rv3671c protease, Mtb FBA inh)
S=c1[nH]nc(-c2ccc3ccccc3n2)o1	GDH-TPI inh 38
CCOC(=O)c1sc2nc(CC(=O)OC)nc(NCC(=O)OC)c2c1C	Mtb FBA inh 126
CCCCS(=O)(=O)N1CCC[C@H](c2nnc(Cc3ccccc3)s2)C1	none (no result: GDH-TPI inh, UGM FP inh, Mtb betalactam, Rv3671c protease, Mtb FBA inh)
O=c1c2ccccc2nc(N/N=C/c2ccc(O)cc2)n1O	GDH-TPI inh 32 (no result: PriA SSB inh)
CCOc1ccc(-c2nc(C#N)c(N3CCOCC3)o2)cc1	Mtb FBA inh 175.0
CC1CCc2c(ccc3ccccc23)C1=O (centres undefined)	none (no result: UGM FP inh, Mtb betalactam, Rv3671c protease)
CCSc1ccc(C(=O)N2CC(=O)Nc3ccccc32)cc1	none (no result: GDH-TPI inh, UGM FP inh, Mtb betalactam, Rv3671c protease, Mtb FBA inh)
O=S(=O)(NCCOc1ccc2nnc(-c3ccccc3)n2n1)c1cccs1	none (no result: GDH-TPI inh, UGM FP inh, Mtb betalactam, Rv3671c protease, Mtb FBA inh)
COc1ccc(C2=NN(C(C)=O)C(c3cccc4cccc(OC)c34)C2)c(OC)c1 (centres undefined)	none (no result: GDH-TPI inh, UGM FP inh, Mtb betalactam, Rv3671c protease, Mtb FBA inh)
O=C(Nc1ccc(S(=O)(=O)Nc2ncccn2)cc1)c1ncc(-c2ccc(F)cc2)o1	none (no result: GDH-TPI inh, UGM FP inh, Mtb betalactam, Rv3671c protease, Mtb FBA inh)
CN(C)CCCNc1oc(-c2ccc(Cl)cc2)nc1C#N	Mtb FBA inh 173
CCCCn1cnc2c(c(-c3ccccc3)c(-c3ccccc3)n2Cc2ccco2)c1=N	none
Cc1cccc(N=C2NN=C(c3ccccc3F)CS2)c1C	PriA SSB inh 44
CC1=CC(c2ccccc2)n2nc(N3C(=O)C4CC=CCC4C3=O)nc2N1 (centres undefined)	Mtb FBA inh 175
c1ccc(C2Nc3ccccc3-c3nc4ccccc4n32)nc1 (centres undefined)	PriA SSB inh 61, Mtb FBA inh 119
Cc1ccc2nc(-c3cccnc3)oc2c1	Mtb FBA inh 41
CC(=O)Nc1ccc(NC(=O)CCn2cnc3c(cnn3C(C)(C)C)c2=O)cc1	none (no result: GDH-TPI inh, UGM FP inh, Mtb betalactam, Rv3671c protease, Mtb FBA inh)
COc1cccc(-n2c(C)cc(/C=C3\C(=N)N4N=C(CC(=O)N5CCOCC5)SC4=NC3=O)c2C)c1	GDH-TPI inh 31.1
COc1ccc(C2CC(c3ccccc3Cl)=NN2c2ccc(S(N)(=O)=O)cc2)cc1 (centres undefined)	Mtb FBA inh 174 (no result: UGM FP inh, Mtb betalactam, Rv3671c protease)
O=C(NC1CCCC1)c1ccc2c(=O)n(Cc3ccccc3)c3nn(Cc4ccccc4)c(=O)n3c2c1	none (no result: GDH-TPI inh, UGM FP inh, Mtb betalactam, Rv3671c protease, Mtb FBA inh)

Screening results (PubChem)
